The panel holds about 83,000 compounds, 20% with a hit somewhere; the sample as a whole holds those more often.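 The test compound was applied at a single concentration to cells in 96-well plates for 48 hours, and percent growth was recorded.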 Values without a mark were called inactive. The source made the active and inactive calls. Rule for the calls: active = growth percent below 10; inactive = the rest.

The record followed here is PubChem BioAssay (NCI).

Experiment in all cases: NCI-60 one-dose screen, 48 h (100 = growth as untreated, 0 = no growth, -100 = all killed)
Conditions in all cases: 10 µM

The test system of assay [1] is SR leukemia.
Assay [2] relates to RPMI-8226 leukemia.
The test system of assay [3] is OVCAR-8 ovarian.
The subject of assay [4] is OVCAR-5 ovarian.
Assay [5] relates to OVCAR-4 ovarian.
Assay [6] relates to SK-OV-3 ovarian.
The subject of assay [7] is IGROV1 ovarian.
In assay [8] the test system is OVCAR-3 ovarian.
The subject of assay [9] is HS 578T breast.
The subject of assay [10] is NCI/ADR-RES ovarian.

With `O=C(/C=C/c1ccc(Cl)cc1)c1ccc(Br)cc1`, the growth in [1] was 71.4%; in [2], 28.1%; in assay [3], 103%; in assay [4], 91.8%; in assay [5] it was 92.5%; in assay [6], 100%. Besides, the growth is 88.2% in [7], 100% in assay [8], 124% in assay [9] and 101% in [10].
`COc1ccccc1NC1=C(N2CCCCC2)C(=O)c2ccccc2C1=O`: the growth in assay [1] is 76.3%; in assay [2], 40.2%; in assay [3] it was 84.7%; in assay [4], 96.2%; in assay [5], 69.7%; in assay [6] it was 102%. Besides, the growth in [7] was 100%; in assay [8] it was 87%; in assay [9], 93.3%; in [10], 87.3%.
As for `O=C(c1ccccc1)C(Sc1ccccc1)c1ccccc1` (stereo not given), the growth in assay [1] was 49.2%; in [2], 81.7%; in [3], 86.8%; in assay [4] it was 96%; in assay [5], 78.7%; in assay [6] it was 103%. Also, the growth in assay [7] was 83.8%; in assay [8] it was 109%; in [9] it was 100%; in assay [10], 82.7%.
`O=C(Nc1cccc(C(F)(F)F)c1)C(Cl)Cl`: the growth is 94.3% in [1]; 98.5% in assay [2]; 98.7% in [3]; 105% in [4]; 110% in [5]; 103% in assay [6]. The growth was 92.5% in assay [7], 107% in assay [8], 107% in [9] and 104% in [10].
Consider `CC(C)c1[nH]nc2c(NCc3ccc(-c4ccccn4)cc3)nc(SCCN(C)C)nc12`, for which the growth in [1] was -10.3% (active); in [2] it was -14.4% (active); in [3], 13.9%; in [4], 21.4%; in assay [5] it was -1.82% (active); in assay [6] it was 8.24% (active). The growth in [7] is 16.2%; in assay [8], 4.83% (active); in assay [9], 21.4%; in assay [10], 7.1% (active).
Turning to `C[N+]1(CC2CO2)CCCCCC1` (stereo not given), the growth in [1] is 106%; in [2], 103%; in [3], 106%; in [4], 95.9%; in assay [5], 94.3%; in assay [6], 113%. The growth in assay [7] is 112%; in assay [8], 104%; in assay [9], 114%; in assay [10], 113%.
Regarding `COc1cc(NS(C)(=O)=O)ccc1Nc1c2ccc(Cl)cc2nc2c(OC)cccc12`, the growth in [1] was -16.5% (active); in assay [2] it was -19.6% (active); in assay [3], 11.7%; in assay [4], -11.9% (active); in assay [5], 62.4%; in [6], -5.68% (active). For the same compound, the growth was 19.3% in [7], 22.4% in [8], 20.2% in [9] and 25.8% in [10].
`COc1ccc(C(=O)c2sc3nc(-c4cccs4)ccc3c2N)cc1OC`: the growth in assay [1] was 14.5%; in assay [2] it was 43.4%; in assay [3] it was 53%; in [4], 82.2%; in assay [5], 61.2%; in assay [6], 70.9%. Moreover, the growth in assay [7] is 63.3%; in assay [8], 45.1%; in [9] it was 50.4%; in [10], 37.8%.
`C#C[C@]1(O)CC[C@H]2[C@@H]3CC[C@H]4CC(F)(F)CC[C@]4(C)[C@H]3CC[C@@]21C`: the growth in assay [1] is 8.15% (active); in [2], 80.1%; in [3], 84.6%; in [4] it was 88.5%; in [5], 94.2%; in assay [6] it was 60.8%. Besides, the growth in assay [7] is 94.2%; in [8], 93.9%; in assay [9], 77.6%; in assay [10] it was 92.2%.
In the case of `COc1ccc(-c2cn[nH]c2-c2cc(OC)c(OC)c(OC)c2)cc1`, the growth is 3.17% (active) in assay [1]; 6.58% (active) in [2]; 22.5% in assay [3]; 31.1% in assay [4]; 45% in assay [5]; 10.2% in [6]. Further, the growth is 29.4% in assay [7], -8.09% (active) in [8], 23% in assay [9] and 27.1% in assay [10].
As to `COc1cc2ccnc(C=O)c2cc1OC`, the growth in [1] is 1.19% (active); in [2], 50.6%; in assay [3], 44.2%; in assay [4] it was 93.1%; in [5], 80.9%; in assay [6], 106%. Besides, the growth in assay [7] was 70.5%; in [8] it was 24.9%; in assay [9], 93.4%; in [10], 54.4%.
Consider `C=CCOc1ccc2c(c1)CC=C1[C@@H]2CC[C@]2(C)C(=O)/C(=N/O)C[C@@H]12`, for which the growth in [1] was 23.9%; in [2], 40.6%; in [3], 91.2%; in assay [4], 50.6%; in assay [5], 73.3%; in assay [6] it was 121%. The growth in [7] is 97.1%; in assay [8], 108%; in assay [9], 99.2%; in assay [10] it was 83.1%.
As for `CCOC(=O)C(=O)Cc1cccnn1`, the growth in [1] is 101%; in assay [2], 102%; in assay [3] it was 103%; in assay [4] it was 103%; in assay [5] it was 102%; in [6] it was 106%. In addition, the growth was 109% in assay [7], 122% in assay [8], 133% in assay [9] and 104% in [10].
Regarding `COc1cccc2c1O/C(=C\c1ccc([N+](=O)[O-])s1)C2=O`, the growth was 8.26% (active) in assay [1]; 25.7% in [2]; 24.7% in assay [3]; 101% in [4]; 74.2% in [5]; 96.6% in assay [6]. In addition, the growth was 25.9% in [7], -16.7% (active) in [8], 40.8% in assay [9] and 87.5% in [10].
